Assay outcomes: PubChem, National Center for Advancing Translational Sciences (NCATS)
The list is not random: actives were taken first. Their share in the collection is about 12%.
AmpC no deterg: AmpC beta-lactamase inhibition without detergent; AmpC nitrocefin hydrolysis, absorbance 480 nm, 0.0001% Triton; Potency, µM (doses to about 57.1 µM), for the others: top-dose activity change, negative = inhibition, most hits filed as inhibitors; hit rate 0.52% among 330,000;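 also: plate controls were no compound for no effect and no enzyme for full effect; nearly all actives have a fitted effect of over 20% in size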
Target sequence (P00811 whole entry, looked up): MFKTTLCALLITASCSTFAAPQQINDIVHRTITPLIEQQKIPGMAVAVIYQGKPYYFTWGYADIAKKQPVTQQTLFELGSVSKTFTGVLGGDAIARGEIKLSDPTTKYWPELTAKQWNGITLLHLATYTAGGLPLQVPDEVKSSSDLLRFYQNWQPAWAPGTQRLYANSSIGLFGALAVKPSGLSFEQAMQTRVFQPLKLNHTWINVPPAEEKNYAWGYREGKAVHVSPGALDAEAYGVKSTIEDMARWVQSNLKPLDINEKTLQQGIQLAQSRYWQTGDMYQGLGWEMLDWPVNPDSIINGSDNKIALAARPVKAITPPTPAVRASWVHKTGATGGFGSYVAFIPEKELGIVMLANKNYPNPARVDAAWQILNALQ
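AmpC (5.3 nM in the dispensed reagent) in 20 mM phosphate pH 7.0 with 0.01% (detergent screen) or 0.0001% Triton X-100 was preincubated with compounds for 15 min at room temperature. Nitrocefin was then added from an 800 uM solution, and hydrolysis was followed at 480 nm.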
Sm TGR block: blocks Schistosoma mansoni thioredoxin glutathione reductase; hit rate 3% among 360,000; Potency, µM (top dose mostly 114 µM), for the others: at the highest dose activity change, negative = inhibition, usual class: inhibitors; Q962Y6; purified TGR, DTNB reduction, TNB absorbance 405 nm; AID 485364; also: % is scaled to controls: 0 for no effect and ±100 for the full control effect; nearly all actives have a fitted effect of over 60% in size
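TGR 20 nM + NADPH 100 uM (dispensed conc.), cpd preinc 15 min RT; start with NADPH (500 uM addition) then DTNB (15 mM addition). Kinetic TNB absorbance, 405 nm filter. Four-parameter Hill fit across titration.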
AmpC detergent: blocks E. coli AmpC beta-lactamase in detergent assay; AmpC hydrolysis of nitrocefin, absorbance 480 nm, 0.01% Triton; Potency, µM (top dose mostly 114 µM), without a hit: at the highest dose activity change, negative = inhibition, usual class: inhibitors; hit rate 0.041% among 370,000; AID 485294;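 also: 0% = no-compound wells and -100% = no-enzyme wells; nearly all actives have a fitted effect of over 25% in size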
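AmpC (5.3 nM in the dispensed reagent) in 20 mM phosphate pH 7.0 with 0.01% (detergent screen) or 0.0001% Triton X-100 was preincubated with compounds for 15 min at room temperature. Nitrocefin was then added from an 800 uM solution, and hydrolysis was followed at 480 nm.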
SARS PLP yeast: inhibitors of SARS-CoV papain-like protease in yeast; S. cerevisiae expressing SARS-CoV PLpro, growth rescue; Potency, µM (titrated, usually from 32.9 µM), for the others: at the highest dose activity, positive = growth rescue, actives largely listed as activators; hit rate 0.19% among 330,000; AID 485353; calls by dose curve; also: 0% is about no effect; nearly all actives have a fitted effect of over 55% in size
Pf growth 48h: inhibits P. falciparum growth in the first generation, 48 h | P. falciparum luciferase growth in erythrocytes, 48 h | Potency, µM (highest dose often 28.7 µM), for the others: top-dose activity change, negative = inhibition, actives largely listed as inhibitors | hit rate 5.9% among 310,000; also: % is scaled to controls: 0 for no effect and ±100 for the full control effect
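Luminescence readout; reporter = integrated firefly luciferase in P. falciparum. RBC culture at 2% hematocrit, 0.1% parasitemia final, 37 C/5% CO2; decreased signal taken as growth inhibition.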
Pf growth 96h: P. falciparum growth inhibition at 96 hours; P. falciparum luciferase reporter growth, 96 h; hit rate 6.9% among 320,000; AID 504834; Potency, µM (doses to about 28.7 µM), for inactives: at the highest dose activity change, negative = inhibition, usual class: inhibitors; also: % is scaled to controls: 0 for no effect and ±100 for the full control effect
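Plates of compound plus infected erythrocytes (2% hematocrit, 0.05% parasitemia final) incubate 96 hours, 37 C, 5% CO2. Detection reagent added; reduced luminescence from the parasites' luciferase reporter flags inhibition.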
Numbers without * were called inactive; ? = inconclusive; · = no result shown; [ ] = dose if it differs, or a comment. Unless noted, calls follow the shape of the dose curve; as a rule, active = well fitted curve in the direction sought with a large enough effect; inconclusive = small, poorly fitted or top-dose-only effect, or another doubt; inactive = no such curve, though single readings can be large; an effect the other way counts as inactive or inconclusive. Potency is read from the fitted curve at half-maximal effect.

SMILES	AmpC no deterg	Sm TGR block	AmpC detergent	SARS PLP yeast	Pf growth 48h	Pf growth 96h
CCOC(=O)c1cc(C)n(Cc2ccccc2)c1C	-6%	-10%	?	0%	3.3µM*	6.6µM*
O=C(c1ccc(C(F)(F)F)cc1)C1CCCN(Cc2ccncc2)C1 (stereo not drawn)	46%	-18%	-7%	0%	12µM*	9%
C/C=C/C=C/C(=O)OC(C)C(=O)Nc1cc([N+](=O)[O-])ccc1OC (stereo not drawn)	-35%	22µM*	-2%	-4%	4%	23%
CCOC(=O)c1ccc(-c2c(-c3ccccc3OC)sc3cc4c(cc23)OCO4)cc1F	-41%	-16%	2%	-5%	1.9µM*	?
COc1ccc(C2CC(c3ccccc3)=NN2c2ccc(Cl)c(C(=O)O)c2)cc1 (stereo not drawn)	-16%	6%	-5%	0%	-1%	?
CC(C)CCn1c(=O)c(C(=O)NCc2ccc3c(c2)OCO3)c(O)c2ccccc21	-20%	17%	7%	-1%	5.9µM*	?
CCCNC(=O)C(Cc1ccccc1)NS(=O)(=O)c1ccc2c(c1)CCC(=O)N2 (stereo not drawn)	-13%	6%	?	6%	·	?
Cc1nn(Cc2ccccc2)c(Cl)c1C(=O)O	-15%	11%	-10%	2%	15%	14%
CCOC(=O)c1sc(/N=C/c2c(C)[nH]n(-c3ccccc3)c2=O)c(C#N)c1C	-5%	2%	-4%	3%	·	51%
O=C(O)c1cc([N+](=O)[O-])ccc1NCc1ccccn1	-12%	-27%	1%	-1%	16%	43%
NC(=O)/C=C/C(=O)Nc1ccc(Cl)cc1	-13%	3.5µM*	0%	-33%	8%	22%
C=CCOc1ccccc1OC[C@H](O)CNC(C)C	·	·	·	·	-25%[12.8 µM]	?
O=C(Nc1ccc(-c2cscn2)cc1)C1CCCN(Cc2ccccc2)C1 (stereo not drawn)	31%	-2%	-8%	2%	?	?
Cc1noc(N)c1C(=O)Nc1ccc(F)cc1	-6%	0%	?	5%	-9%	2.1µM*
OCC1(CCOc2ccccc2)CCN(CCCn2cccn2)CC1	-10%	13%	-14%	-1%	40%	10µM*
COc1ccc(CN(C(=O)c2snc(C(N)=O)c2N)C(C(=O)NC2CCCC2)c2ccc(OC)cc2)cc1 (stereo not drawn)	82%	7%	-2%	-1%	?	-30%
